In article PMC4336329 (PLoS ONE, 2015):
The whole screen tested about 310,000 compounds, of which about 14,000 (4.5%) showed an effect of 50% or more. The effect is printed as a negative number. Shown is part of a subset that was picked to be rich in strong results.

Target: human ether-à-go-go-related gene (hERG) potassium channel (human, UniProt Q12809)
Assay: primary screen, population patch clamp on CHO cells stably expressing hERG; higher = less effect of the substance
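Note: peak tail current of the secondary pulse compared with the same well before compound.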

Chain of human ether-à-go-go-related gene (hERG) potassium channel (Q12809 whole entry, looked up): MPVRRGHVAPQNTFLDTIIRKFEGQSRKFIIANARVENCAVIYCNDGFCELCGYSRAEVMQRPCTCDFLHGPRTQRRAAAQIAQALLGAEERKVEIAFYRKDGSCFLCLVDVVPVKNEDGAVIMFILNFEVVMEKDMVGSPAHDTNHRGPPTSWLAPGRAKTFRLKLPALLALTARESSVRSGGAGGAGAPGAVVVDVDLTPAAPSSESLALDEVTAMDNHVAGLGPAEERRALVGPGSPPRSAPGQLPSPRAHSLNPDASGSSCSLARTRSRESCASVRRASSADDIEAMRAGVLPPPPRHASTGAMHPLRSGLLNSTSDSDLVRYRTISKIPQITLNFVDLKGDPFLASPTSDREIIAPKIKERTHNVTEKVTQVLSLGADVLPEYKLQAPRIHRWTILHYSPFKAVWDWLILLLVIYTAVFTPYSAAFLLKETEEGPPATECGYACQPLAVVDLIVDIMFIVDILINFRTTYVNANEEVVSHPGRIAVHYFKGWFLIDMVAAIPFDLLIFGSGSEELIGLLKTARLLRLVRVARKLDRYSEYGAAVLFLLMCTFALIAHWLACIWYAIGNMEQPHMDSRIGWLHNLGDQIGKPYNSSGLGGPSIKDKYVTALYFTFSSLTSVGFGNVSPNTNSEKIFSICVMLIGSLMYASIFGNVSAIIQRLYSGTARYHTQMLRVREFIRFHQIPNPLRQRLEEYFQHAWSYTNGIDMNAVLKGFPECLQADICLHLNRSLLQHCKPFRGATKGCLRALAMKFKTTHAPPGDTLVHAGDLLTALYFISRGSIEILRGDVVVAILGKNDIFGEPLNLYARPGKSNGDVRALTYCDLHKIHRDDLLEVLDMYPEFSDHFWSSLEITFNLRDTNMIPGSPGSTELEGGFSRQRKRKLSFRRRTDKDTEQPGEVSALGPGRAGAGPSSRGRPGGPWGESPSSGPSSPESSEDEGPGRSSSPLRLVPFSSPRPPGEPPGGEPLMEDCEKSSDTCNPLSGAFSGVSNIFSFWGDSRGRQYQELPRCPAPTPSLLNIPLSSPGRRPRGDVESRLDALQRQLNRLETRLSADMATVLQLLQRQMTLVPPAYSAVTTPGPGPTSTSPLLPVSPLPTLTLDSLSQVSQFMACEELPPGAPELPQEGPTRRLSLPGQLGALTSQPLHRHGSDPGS

Row | SMILES | hERG current change (%, negative = inhibition) at 10uM
1 | CCOc1ccc(CC(=O)N2CCN=C2SCc2ccc([N+](=O)[O-])cc2)cc1 | 5.05%
2 | COC(=O)C1=C(c2ccccc2OCc2ccccc2)C[C@@H]2CC[C@H]1N2C(=O)NCc1ccc(C(F)(F)F)cc1 | -4.61%
3 | O=C(O)C(=O)O.Oc1ccccc1CN1CCC(C(O)(c2ccccc2)c2ccccc2)CC1 | -68.5%
4 | CCC(C)(C)n1nnnc1C(C(C)C)N1CCSCC1 (stereo not shown) | -61.6%
5 | COc1cc(/C=N/O)ccc1OCc1ccc([N+](=O)[O-])cc1 | -23.5%
6 | CCN(CC)S(=O)(=O)c1cccc(N=Nc2sc(N)nc2C)c1 | -12.8%
7 | Cc1ccc(CNC(=O)C(c2ccccc2)c2ccccc2)cc1 | -64%
8 | COc1ccccc1NC(=O)Nc1ccccc1C#N | 15.6%
9 | Cc1cc(C)cc(N=C2NC(=O)CS2)c1 | 0.159%
10 | Clc1ccc(N2CCCCCC2)nn1 | 4.93%
11 | CCC1CCCCN1Cc1nc(Cc2ccccc2Cl)no1 (stereo not shown) | -10.4%
12 | C=CCc1ccc(OCCCCN2CCC(C)CC2)c(OC)c1 | -69.6%
13 | CC(=O)Nc1ccc2c(CSc3nnc(-c4cccnc4)n3-c3ccc(C)cc3C)cc(=O)oc2c1 | -17.8%
14 | CC(=O)Nc1nc(C(F)(F)F)cs1 | 7.96%
15 | CCOc1ccc(C)cc1S(=O)(=O)Nc1ccc(Cl)cn1 | -3.98%
16 | Cc1cc(C)n(CC(C)NC(=O)c2cc(COc3c(F)cccc3F)on2)n1 (stereo not shown) | 1.49%
17 | Cc1ccc(C2CC(=O)C=C(O)C2)cc1 (stereo not shown) | 3.29%
18 | CC1CCCC(C)N1C(=C(Cl)Cl)C(=C1SCCS1)[N+](=O)[O-] (stereo not shown) | 16.7%
19 | O=C(N/N=C/c1ccc([N+](=O)[O-])cc1)c1c[nH]c2ccccc12 | 19.1%
20 | CCCCn1c(SCC(=O)OCC)nc2c1c(=O)[nH]c(=O)n2C | -41.9%
21 | Cc1cccc(C)c1NC(=O)CN(C)CC(=O)N(C)CC(=O)Nc1ccccc1Br | 14%
22 | COc1ccccc1C(CNC(=O)c1ccc(NS(=O)(=O)c2ccc(F)c(C)c2)cc1)N1CCCC1 (stereo not shown) | -58.1%
23 | CN(CC(=O)Nc1ccccc1Cl)C(=O)COC(=O)C1CCN(c2ccc(C(F)(F)F)cn2)CC1 | -29.8%
24 | O=C(Cc1c[nH]c2ccccc12)Nc1nccs1 | 0.956%
25 | CCCN1CCN(S(=O)(=O)c2cn(C)nc2C)CC1 | 22%
